From PubChem BioAssay
For some of these results: Results with a measured potency or affinity are listed apart. The list shows a part of the results. The source made the active and inactive calls.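 The calls were made as follows, unless noted: active = membrane potential signal shifting up or down by more than 3 SD of buffer-only wells, on both duplicate plates; inactive = the rest.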

How the values were obtained:
[1] = tested on: TRPC4 beta (transient receptor potential cation channel C4), mouse; test: TRPC4 cation channel opening, retest – cell-based, Fluo4 calcium, HEK293 TRPC4beta/mu-opioid, duplicates, 10 µM, confirmation (AID 2426;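 active = fluorescence ratio normalized to control raised more than 50% in primary screen plus both repeat runs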;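 also: percent rise of integrated ratio over buffer wells lacking compound which define 0%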); conditions: Fluo4 calcium fluorescence, at 10 µM; stronger effect = higher value
[2] = tested on: transient receptor potential cation channel C4 beta (TRPC4), mouse; test: TRPC4 cation channel opening, second retest – cell-based, second round, Fluo4, HEK293 TRPC4beta/mu-opioid, 1 µM, confirmation (AID 2461;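 active = primary screen active and over 50% activation in each of two duplicate runs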;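 as to activation: 0% = wells without test compound as baseline of integrated fluorescence ratio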); conditions: Fluo4 calcium fluorescence, at 1 µM; stronger effect = higher value
[3] = tested on: TRPC4 (transient receptor potential cation channel C4 beta), mouse; test: potentiation of DAMGO EC20 TRPC4 response – cell-based, second round, Fluo-4, HEK293 TRPC4beta/mu-opioid, 1 µM, confirmation (AID 2554;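 active = primary screen hit whose fluorescence ratio, in both repeats, exceeds the weak agonist control mean by 3 SD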); conditions: DAMGO EC20, Fluo-4 calcium flux, at 1 µM; stronger effect = higher value
[4] = tested on: TRPC4 beta (transient receptor potential cation channel C4), mouse; test: potentiation of DAMGO EC20 TRPC4 response – cell-based, Fluo-4, HEK293 TRPC4beta/mu-opioid, confirmation (AID 2555;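 active = primary screen hit whose calcium fluorescence ratio, in both repeats, exceeds the weak agonist control mean by 3 SD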); conditions: DAMGO EC20, Fluo-4 calcium flux, at 10 µM; stronger effect = higher value
[5] = target: Short transient receptor potential channel 4 (Mus musculus) (UniProt Q9QUQ5); test: blockers of DAMGO-evoked TRPC4 calcium flux – cell-based, Fluo4, HEK293 TRPC4beta/mu-opioid, confirmation (AID 2636;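 active = calcium signal cut by more than 3 SD below the full-agonist control yet still positive, in both repeats and the earlier primary screen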); conditions: at 10 µM; stronger effect = higher value
[6] = target: Short transient receptor potential channel 4 (Mus musculus) (UniProt Q9QUQ5); test: blockers of DAMGO-evoked TRPC4 calcium flux – cell-based, second round, Fluo4, HEK293 TRPC4beta/mu-opioid, 1 µM, confirmation (AID 2637;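 active = calcium signal ratio cut to more than 3 SD under the fully stimulated control mean yet still positive, in both repeats and the primary screen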); conditions: at 1 µM; stronger effect = higher value
[7] = target: Short transient receptor potential channel 4 (Mus musculus) (UniProt Q9QUQ5); test: block of DAMGO-driven TRPC4 calcium entry – cell-based, HEK293 TRPC4/mu-opioid, Fluo-4 calcium, dose response (AID 434942;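 active = primary screen inhibitor hit that blocks the TRPC4 channel at some tested dose, yielding a dose curve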)
[8] = target: Short transient receptor potential channel 6 (Mus musculus) (UniProt Q61143); test: TRPC6 blockade by TRPC4 inhibitor hits – cell-based, HEK293, membrane potential dye, duplicate, selectivity assay for TRPC4 inhibitor project, confirmation (AID 434948;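 active = active in primary screen and both duplicates, each dropping signal beyond three positive-control SD with fluorescence still positive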); conditions: HEK293 TRPC6, membrane potential dye fluorescence, at 10 µM, stimulated with maximal-effect acetylcholine; stronger effect = higher value
[9] = target: Short transient receptor potential channel 6 (Mus musculus) (UniProt Q61143); test: TRPC6 opening by TRPC4 activator hits – cell-based, HEK293, membrane potential dye, duplicate, selectivity assay for TRPC4 activator project, confirmation (AID 434950;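 active = membrane potential signal rise above negative control mean plus 3 SD in both duplicates, also active in the earlier TRPC4 screen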;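 also: 0% = buffer only wells and 100% = acetylcholine maximal-effect wells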); conditions: HEK293 TRPC6, membrane potential fluorescence, at 10 µM; activation: stronger effect = higher value; outcome: activation
[10] = target: Short transient receptor potential channel 6 (Mus musculus) (UniProt Q61143); test: positive modulators of mouse TRPC6 channel – HEK293 cells, membrane potential dye, duplicate, selectivity assay for TRPC4 potentiator project, confirmation (AID 434952;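 active = compound raising the membrane signal above positive-control mean plus 3 SD in both repeats, and a primary screen hit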); conditions: HEK293 TRPC6, membrane potential dye fluorescence, at 10 µM, maximal acetylcholine added after compound; stronger effect = higher value
[11] = target: Short transient receptor potential channel 4 (Mus musculus) (UniProt Q9QUQ5); test: calcium flux activators in TRPC4/5HT1a cells, counter-screen for TRPC4 activator project, cell-based, second counter screen, HEK293 TRPC4/5HT1a, Fluo-4 (AID 434977;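 active = calcium signal rise above buffer-control mean plus 5 SD in both duplicates, and also a hit in the primary screen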;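 also: plate controls were assay buffer for no effect and maximal serotonin response for full effect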); conditions: Fluo-4 calcium flux, at 10 µM; stronger effect = higher value
[12] = serotonin-gated TRPC4 signal block – cell-based, second counter screen, HEK293 TRPC4/5HT1a, Fluo-4, counter-screen for TRPC4 inhibitor project, confirmation (AID 434978;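 active = primary screen active whose calcium signal fell more than 3 SD beyond the full-serotonin control mean in both duplicate plates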;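 also: serotonin given first at submaximal then at maximal dose after compound preincubation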); conditions: Fluo-4 calcium flux, at 10 µM, serotonin added to trigger calcium flux; stronger effect = higher value
[13] = tested on: TRPC4 (mouse), co-expressed with 5HT1a in HEK293; test: enhancement of serotonin-evoked TRPC4 response – cell-based, second counter screen, HEK293 TRPC4/5HT1a, Fluo-4, counter-screen for TRPC4 potentiator project, confirmation (AID 434979;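 active = signal rise over 3 SD above mean of control wells given weak agonist, in both repeats and first screen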); conditions: Fluo-4 calcium flux, at 10 µM, serotonin added at its EC20 dose; stronger effect = higher value
[14] = nonspecific calcium rise without TRPC4 – cell-based, HEK293 mu-opioid receptor line, counter-screen for TRPC4 activator project, confirmation (AID 449723;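 active = hit in primary screen, with calcium signal over 5 SD above buffer well mean in both duplicates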;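 also: counter screen cells carry the mu-opioid receptor alone and lack TRPC4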); conditions: HEK293 mu-opioid cells, Fluo-4 calcium fluorescence, at 10 µM; stronger effect = higher value
[15] = nonspecific potentiation of DAMGO calcium response – cell-based, HEK293 mu-opioid receptor line, counter-screen for TRPC4 allosteric potentiator project, confirmation (AID 449724;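 active = calcium signal rise more than 3 SD above the low-dose agonist control mean, in both duplicate plates and the primary screen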); conditions: HEK293 mu-opioid receptor cells, Fluo-4 calcium flux, at 10 µM, compound added before EC20 DAMGO stimulus; stronger effect = higher value
[16] = target: Short transient receptor potential channel 4 (Mus musculus) (UniProt Q9QUQ5); test: DAMGO-gated TRPC4 membrane potential modulation – cell-based, second specificity screen, HEK293 TRPC4/mu-opioid, selectivity assay for TRPC6 inhibitor project, confirmation (AID 2776;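 active = compounds whose fluorescence signal differed from control wells by over 3 SD, either direction, in both duplicate plates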); conditions: HEK293 TRPC4/MOR, membrane potential dye fluorescence, at 10 µM, channel activated by saturating DAMGO dose; stronger effect = higher value
[17] = tested on: transient receptor potential cation channel C4 (TRPC4), mouse; test: membrane potential change in TRPC4 cells – cell-based, HEK293 TRPC4/mu-opioid, membrane potential dye, selectivity assay for TRPC6 inhibitor project, confirmation (AID 2777;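 active = rise or fall in signal beyond 3 SD of buffer-only wells in both replicate plates, either sign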;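 also: integrated kinetic ratio of fluorescence range over baseline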); conditions: membrane potential fluorescence, at 10 µM
[18] = parental HEK293 depolarization signal interference – cell-based, second counter screen, counter-screen for TRPC6 inhibitor project, confirmation (AID 2779;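 active = membrane potential signal moving either way by over 3 SD of the maximum-effect control, in both duplicate plates, meaning non-specific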); conditions: parental HEK293 membrane potential dye fluorescence; at 10 µM; maximal acetylcholine challenge after compound addition
[19] = nonspecific voltage dye signal in HEK293 – cell-based, parental HEK293, counter-screen for TRPC6 inhibitor project, confirmation (AID 2780); conditions: parental HEK293 membrane potential dye fluorescence; at 10 µM;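 as to membrane potential signal change: plate controls were buffer EC0 wells for no effect and acetylcholine ECmax wells for full effect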
[20] = target: Short transient receptor potential channel 6 (Mus musculus) (UniProt Q61143); test: blockers of TRPC6 cation channel activity – HEK293 cells, membrane potential dye, duplicate, confirmation (AID 488960;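 active = fluorescence ratio falls more than 5 SD below the full-stimulation control mean, in both duplicate runs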;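 as to inhibition: integrated fluorescence ratio of peak minus minimum over baseline after agonist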); conditions: ACh-evoked depolarization, at 10 µM; stronger effect = higher value
[21] = target: Short transient receptor potential channel 6 (Mus musculus) (UniProt Q61143); test: mouse TRPC6 channel activators, confirmation, HEK293 cells, membrane potential dye, duplicate (AID 488961;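 active = ratio signal rise beyond 5 SD above unstimulated control wells' mean, seen in both duplicate runs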); conditions: HEK293-TRPC6 membrane potential dye fluorescence, FDSS, at 10 µM; stronger effect = higher value
[22] = nonspecific flux increase, KCNQ1-free cells – parental CHO cells, counter-screen for KCNQ1 potentiator project (AID 493006;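 active = duplicate-averaged activation above buffer control mean plus 5 SD of those controls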); conditions: parental CHO-K1 cells, FluxOR thallium flux, at 10 µM; stronger effect = higher value
[23] = target: Potassium voltage-gated channel subfamily KQT member 1 (Homo sapiens) (UniProt P51787); test: enhancement of KCNQ1 channel thallium flux – FluxOR thallium flux, CHO cells, duplicates, confirmation (AID 493007;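 active = potentiation averaged over duplicate wells exceeding buffer-only control mean by more than 3 SD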;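 also: cells depolarized by a potassium plus thallium sulfate stimulus after compound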); conditions: KCNQ1 cell line, FluxOR thallium flux fluorescence, at 10 µM; stronger effect = higher value, % of reference activator effect, buffer zero
[24] = target: Potassium voltage-gated channel subfamily KQT member 2 (Rattus norvegicus) (UniProt O88943); test: KCNQ2 thallium flux enhancement – KCNQ2-CHO-K1 cells, selectivity assay for KCNQ1 potentiator project (AID 493009;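 active = mean duplicate potentiation above the buffer control mean plus 5 SD of buffer wells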;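 also: assay conditions were tuned for KCNQ1 rather than KCNQ2 modulators; signal is max minus min fluorescence divided by baseline after thallium stimulus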); conditions: FluxOR thallium flux fluorescence, at 10 µM; stronger effect = higher value, scaled: buffer 0, activator control 100
[25] = target: Potassium voltage-gated channel subfamily KQT member 1 (Homo sapiens) (UniProt P51787); test: KCNQ1 activators by electrophysiology – IonWorks patch clamp, KCNQ1-CHO cells, orthogonal assay for KCNQ1 potentiator project, confirmation (AID 493184;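 active = current rise at least 3 SD above the untreated control mean in each of two repeat wells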); conditions: automated patch clamp current, at 10 µM; stronger effect = higher value

Sequence of Short transient receptor potential channel 6 (Mus musculus) (Q61143 whole entry, looked up): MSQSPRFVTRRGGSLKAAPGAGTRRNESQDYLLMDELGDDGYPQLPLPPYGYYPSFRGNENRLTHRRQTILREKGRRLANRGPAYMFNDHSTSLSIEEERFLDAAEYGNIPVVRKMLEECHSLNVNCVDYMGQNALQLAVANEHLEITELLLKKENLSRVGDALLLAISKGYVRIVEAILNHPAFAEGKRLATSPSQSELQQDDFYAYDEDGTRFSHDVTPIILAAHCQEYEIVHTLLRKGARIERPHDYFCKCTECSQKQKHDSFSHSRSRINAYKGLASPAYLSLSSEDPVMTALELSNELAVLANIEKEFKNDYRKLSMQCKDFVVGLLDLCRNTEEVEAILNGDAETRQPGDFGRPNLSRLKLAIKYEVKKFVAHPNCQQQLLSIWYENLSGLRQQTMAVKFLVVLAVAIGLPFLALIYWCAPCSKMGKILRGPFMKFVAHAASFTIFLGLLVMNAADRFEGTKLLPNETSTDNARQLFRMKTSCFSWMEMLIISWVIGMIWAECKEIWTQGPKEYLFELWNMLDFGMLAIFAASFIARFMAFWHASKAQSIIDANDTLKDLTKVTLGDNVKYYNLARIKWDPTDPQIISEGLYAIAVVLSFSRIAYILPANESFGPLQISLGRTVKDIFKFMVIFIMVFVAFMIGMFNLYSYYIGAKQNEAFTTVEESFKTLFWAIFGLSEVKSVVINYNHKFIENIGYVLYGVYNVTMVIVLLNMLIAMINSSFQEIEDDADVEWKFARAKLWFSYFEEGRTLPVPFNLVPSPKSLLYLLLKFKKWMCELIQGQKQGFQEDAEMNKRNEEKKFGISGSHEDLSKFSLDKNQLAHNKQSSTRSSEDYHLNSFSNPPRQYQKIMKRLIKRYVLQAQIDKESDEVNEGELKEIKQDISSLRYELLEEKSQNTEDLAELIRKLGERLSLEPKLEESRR
Sequence of Short transient receptor potential channel 4 (Mus musculus) (Q9QUQ5 whole entry, looked up): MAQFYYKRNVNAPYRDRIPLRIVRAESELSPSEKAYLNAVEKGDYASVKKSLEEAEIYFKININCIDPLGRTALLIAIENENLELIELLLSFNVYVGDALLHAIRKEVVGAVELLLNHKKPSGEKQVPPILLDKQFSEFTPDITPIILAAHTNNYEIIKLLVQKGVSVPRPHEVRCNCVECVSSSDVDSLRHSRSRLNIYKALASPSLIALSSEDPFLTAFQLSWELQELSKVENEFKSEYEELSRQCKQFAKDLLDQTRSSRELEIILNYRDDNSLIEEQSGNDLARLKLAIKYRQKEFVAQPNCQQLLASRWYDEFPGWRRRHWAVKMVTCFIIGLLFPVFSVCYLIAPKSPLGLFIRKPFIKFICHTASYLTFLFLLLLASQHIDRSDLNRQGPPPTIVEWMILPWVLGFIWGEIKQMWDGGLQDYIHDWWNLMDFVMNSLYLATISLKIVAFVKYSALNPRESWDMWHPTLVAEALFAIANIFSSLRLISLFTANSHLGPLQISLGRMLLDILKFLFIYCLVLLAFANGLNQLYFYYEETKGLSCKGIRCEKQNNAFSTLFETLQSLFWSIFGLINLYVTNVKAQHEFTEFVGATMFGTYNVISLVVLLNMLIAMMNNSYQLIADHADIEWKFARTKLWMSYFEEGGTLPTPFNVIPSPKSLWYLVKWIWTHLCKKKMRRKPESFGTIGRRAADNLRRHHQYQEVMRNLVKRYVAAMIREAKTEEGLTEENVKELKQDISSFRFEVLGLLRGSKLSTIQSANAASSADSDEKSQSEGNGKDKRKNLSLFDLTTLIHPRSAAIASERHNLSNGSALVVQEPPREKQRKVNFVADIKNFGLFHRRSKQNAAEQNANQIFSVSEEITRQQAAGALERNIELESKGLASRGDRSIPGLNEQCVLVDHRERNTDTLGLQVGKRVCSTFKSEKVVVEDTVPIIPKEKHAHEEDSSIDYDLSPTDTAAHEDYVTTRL
Sequence of Potassium voltage-gated channel subfamily KQT member 1 (Homo sapiens) (P51787 whole entry, looked up): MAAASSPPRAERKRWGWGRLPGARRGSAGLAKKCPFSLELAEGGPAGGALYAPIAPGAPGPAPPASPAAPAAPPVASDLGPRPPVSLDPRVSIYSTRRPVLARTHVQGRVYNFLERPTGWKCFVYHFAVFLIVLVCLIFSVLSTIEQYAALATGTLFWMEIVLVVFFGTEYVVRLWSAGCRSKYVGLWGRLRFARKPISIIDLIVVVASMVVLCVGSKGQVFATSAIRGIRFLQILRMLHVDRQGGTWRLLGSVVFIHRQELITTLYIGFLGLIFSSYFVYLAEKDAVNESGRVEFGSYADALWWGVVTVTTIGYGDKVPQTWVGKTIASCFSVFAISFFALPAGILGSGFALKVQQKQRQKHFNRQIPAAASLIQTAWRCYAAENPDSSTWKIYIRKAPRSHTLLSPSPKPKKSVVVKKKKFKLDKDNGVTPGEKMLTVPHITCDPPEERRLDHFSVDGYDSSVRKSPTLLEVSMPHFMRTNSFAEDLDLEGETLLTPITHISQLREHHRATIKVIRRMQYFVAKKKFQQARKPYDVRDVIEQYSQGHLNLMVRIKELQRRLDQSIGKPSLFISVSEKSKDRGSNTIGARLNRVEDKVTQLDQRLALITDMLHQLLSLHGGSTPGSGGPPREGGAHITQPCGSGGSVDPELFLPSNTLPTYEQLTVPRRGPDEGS
Sequence of Potassium voltage-gated channel subfamily KQT member 2 (Rattus norvegicus) (O88943 whole entry, looked up): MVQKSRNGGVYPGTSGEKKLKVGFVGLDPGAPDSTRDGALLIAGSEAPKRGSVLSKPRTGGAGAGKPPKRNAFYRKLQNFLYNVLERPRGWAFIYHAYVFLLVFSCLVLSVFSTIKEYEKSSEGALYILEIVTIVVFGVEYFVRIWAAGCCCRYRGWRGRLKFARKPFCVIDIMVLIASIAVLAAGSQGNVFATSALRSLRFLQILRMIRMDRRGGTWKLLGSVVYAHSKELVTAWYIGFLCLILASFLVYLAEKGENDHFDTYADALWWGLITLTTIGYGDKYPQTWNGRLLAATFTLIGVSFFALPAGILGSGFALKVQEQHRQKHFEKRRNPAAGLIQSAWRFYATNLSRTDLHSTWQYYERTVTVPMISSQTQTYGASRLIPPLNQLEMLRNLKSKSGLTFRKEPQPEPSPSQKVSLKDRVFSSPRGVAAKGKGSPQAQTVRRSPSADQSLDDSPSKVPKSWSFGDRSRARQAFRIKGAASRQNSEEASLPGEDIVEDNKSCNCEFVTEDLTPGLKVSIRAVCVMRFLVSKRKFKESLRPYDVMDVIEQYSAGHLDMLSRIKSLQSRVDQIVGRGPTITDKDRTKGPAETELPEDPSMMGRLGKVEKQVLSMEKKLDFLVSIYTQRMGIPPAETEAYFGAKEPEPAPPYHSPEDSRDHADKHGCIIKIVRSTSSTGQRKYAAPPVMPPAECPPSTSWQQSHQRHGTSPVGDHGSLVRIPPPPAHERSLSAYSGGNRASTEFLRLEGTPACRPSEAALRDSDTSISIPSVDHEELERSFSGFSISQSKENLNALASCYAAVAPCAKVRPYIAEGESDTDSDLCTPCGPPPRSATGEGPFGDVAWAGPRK

CN(C)CCCOc1cccc(Cl)c1
inactive: outcome [5] | outcome [6] | outcome [7] | outcome [8] | outcome [10] | outcome [12] | outcome [14] | outcome [15]
active: activation [1] 71% | activation [2] 55% | potentiation [3] 32% | potentiation [4] 37% | activation [9] 51% | activation [11] 17.9% | potentiation [13] 28.7%

CC1CC(C)CN(C/C=C/c2ccccc2[N+](=O)[O-])C1 (configuration not stated)
active: activity change, negative = inhibition [17] 4.24% | signal change vs control [18] 266% | membrane potential signal change [19] 0.38%
inactive: outcome [16] | outcome [20] | outcome [21]

COc1ccc(N/C(C)=C2/C(=O)C(=O)N(CCO)C2c2ccc(Br)cc2)cc1 (configuration not stated)
inactive: outcome [2] | outcome [4] | outcome [5] | outcome [6] | outcome [7] | outcome [8] | outcome [10] | outcome [12] | outcome [14] | outcome [15]
active: activation [1] 289% | potentiation [3] 141% | activation [9] 31.5% | activation [11] 57.5% | potentiation [13] 60.7%

CN(C)CCOC(=O)C(c1ccccc1)C1(O)CCCC1 (configuration not stated)
inactive: outcome [16] | outcome [17] | outcome [21]
active: signal change vs control [18] -39.5% | membrane potential signal change [19] 0.13% | inhibition [20] 90.5%

CCCCCOc1ccc(CSC2=NCCN2)cc1[N+](=O)[O-]
inactive: outcome [17] | outcome [18] | outcome [19] | outcome [21]
active: inhibition [16] 59% | inhibition [20] 54.9%

CCCCCCCCCCOC(=O)C[N+](C)(C)CC1CCCCC1O (configuration not stated)
active: activity change, negative = inhibition [17] 7.58% | membrane potential signal change [19] 2.25%
inactive: outcome [16] | outcome [18] | outcome [20] | outcome [21]

CCN(CC)c1ccc2cc(C(N)=O)/c(=N\NC(=O)c3ccncc3)oc2c1
inactive: outcome [20] | outcome [21]
active: inhibition [16] 70.5% | activity change, negative = inhibition [17] 31.7% | signal change vs control [18] -52% | membrane potential signal change [19] 1.95%

COc1ccc(CNC(=O)c2cc3c(=O)n4ccccc4nc3n(CC3CCCO3)c2=N)cc1 (configuration not stated)
active: activity change, negative = inhibition [17] -15.8% | signal change vs control [18] 32% | membrane potential signal change [19] -176%
inactive: outcome [16] | outcome [20] | outcome [21] | outcome [22] | outcome [23] | outcome [24] | outcome [25]

c1ccc(C2c3[nH]c4ccccc4c3CCN2Cc2cccn2-c2cccnc2)nc1 (configuration not stated)
active: activity change, negative = inhibition [17] -10.1% | membrane potential signal change [19] -129%
inactive: outcome [16] | outcome [18] | outcome [20] | outcome [21]

COc1cc(/C=C2/SC(=S)N(Cc3ccccc3)C2=O)cc(Cl)c1O
inactive: outcome [2] | outcome [5] | outcome [6] | outcome [7] | outcome [8] | outcome [12] | outcome [13]
active: activation [1] 144% | potentiation [3] 11% | potentiation [4] 21% | activation [9] 930% | potentiation, percent of control [10] 310% | activation [11] 156% | activation [14] 165% | activation [15] 1140%

C[C@H](NC(=O)OC(C)(C)C)c1nnc(SCC(=O)Nc2ccc(Br)cc2)o1
active: membrane potential signal change [19] 0.29%
inactive: outcome [16] | outcome [17] | outcome [18] | outcome [20]

COc1ccc(CC(=O)Nc2sc(Cc3ccccc3)c(C)c2C(N)=O)cc1
inactive: outcome [16] | outcome [17] | outcome [18] | outcome [19] | outcome [20] | outcome [21]

CCOC(=O)N1CCC(NC(=O)CN2C(=O)COc3ccc(C(C)(C)C)cc32)CC1
inactive: outcome [16] | outcome [17] | outcome [18] | outcome [19] | outcome [20]

CCOC(=O)N1CCC(O)(c2cc(C)c(C)cc2C)CC1
inactive: outcome [16] | outcome [17] | outcome [18] | outcome [19]
active: inhibition [20] 55%
